# ATG4B inhibitor = ATG4B protease inhibitors, primary screen, biochemical, fluorescence, uHTS | inhibition, % at 8.33 µM | 340,000 tested, 0.51% active | ATG4B cleavage of LC3-PLA2, NBD-HPC fluorescence, 1 h | Cysteine protease ATG4B (Homo sapiens), Q9Y4P1; in the data active means inhibition above about 40%
# Target sequence (Q9Y4P1 whole entry, looked up): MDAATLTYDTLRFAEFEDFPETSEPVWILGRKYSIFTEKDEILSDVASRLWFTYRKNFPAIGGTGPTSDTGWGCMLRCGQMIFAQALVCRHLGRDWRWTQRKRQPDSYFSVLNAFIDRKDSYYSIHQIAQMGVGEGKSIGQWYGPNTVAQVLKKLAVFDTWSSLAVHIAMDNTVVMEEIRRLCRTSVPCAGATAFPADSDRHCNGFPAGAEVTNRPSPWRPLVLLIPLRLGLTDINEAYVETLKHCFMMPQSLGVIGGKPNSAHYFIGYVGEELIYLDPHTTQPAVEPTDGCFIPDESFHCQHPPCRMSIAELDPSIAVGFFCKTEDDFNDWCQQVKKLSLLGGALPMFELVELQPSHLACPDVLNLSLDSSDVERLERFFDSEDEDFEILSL
# pPAFAH FP inh = pPAFAH enzyme inhibitors, primary screen, biochemical, fluorescence polarization, human | Platelet-activating factor acetylhydrolase (Homo sapiens), Q13093 | recombinant pPAFAH, FP-rhodamine probe fluorescence polarization | inhibition, % at 3.39 µM | 330,000 tested, 1.5% active;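 active means inhibition above the mean inhibition across the screen plus 3 SD, cut at about 25% in these data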;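 further: inhibitors block binding of the rhodamine activity-based probe so polarization drops; 0% = enzyme with DMSO and 100% = wells lacking pPAFAH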
# PAFAH1B2 inh = PAFAH1B2 enzyme inhibitors, primary screen, biochemical, fluorescence polarization, human. 340,000 tested, 1.2% active. inhibition, % at 3.39 µM. recombinant PAFAH1B2, FP-rhodamine activity probe. AID 492953, 2010. Platelet-activating factor acetylhydrolase IB subunit alpha2 (Homo sapiens), P68402;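 active means inhibition above the mean of all tested compounds plus 3 SD, cut at about 24% in these data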;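 further: 0% = enzyme with DMSO and 100% = wells lacking PAFAH1B2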
# PAFAH1B3 inh = PAFAH1B3 enzyme inhibitors, primary screen, biochemical, fluorescence polarization, human; recombinant PAFAH1B3, FP-rhodamine probe; inhibition, % at 3.39 µM; 340,000 tested, 0.28% active;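 active means inhibition above the screen-wide average of all tested compounds plus 3 SD, cut at about 25% in these data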;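 further: 0% = enzyme with DMSO only and 100% = wells lacking PAFAH1B3 protein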
# PAFAH2 FP inh = PAFAH2 enzyme inhibitors, primary screen, biochemical, fluorescence polarization, human; Platelet-activating factor acetylhydrolase 2, cytoplasmic (Homo sapiens), Q99487; recombinant PAFAH2, FP-rhodamine activity probe; inhibition, % at 3.39 µM; 340,000 tested, 0.99% active;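 active means inhibition above the mean over all tested compounds plus 3 SD, cut at about 30% in these data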;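 further: inhibitors block probe labeling of enzyme so polarization drops; 0% = enzyme with DMSO and 100% = wells lacking PAFAH2 protein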
# DAGLB inhibitor = DAGLB lipase inhibitors, primary screen, biochemical, fluorescence, HTS. HEK293T DAGLB membrane lysate, EnzChek fluorogenic substrate. 340,000 tested, 0.059% active. Diacylglycerol lipase-beta (Homo sapiens), Q8NCG7. inhibition, % at 5.17 µM; in the data active means inhibition above about 34%;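 further: 0% = enzyme with vehicle and 100% = wells lacking enzyme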
# pPAFAH FP conf = pPAFAH (PLA2G7) enzyme inhibitors, confirmation, biochemical, fluorescence polarization, human | inhibition, % at 3.39 µM | shares compounds with pPAFAH FP inh | 2,300 tested, 72% active | recombinant pPAFAH, FP-Rh probe fluorescence polarization;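 active means mean inhibition of the triplicate above the hit cutoff set for the earlier primary screen, cut at about 25% in these data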;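 further: 0% = enzyme with DMSO and 100% = wells lacking pPAFAH enzyme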
# * marks the source's active call; other numbers are inactive results; · = no result given. This is a sample that favours compounds with a hit; in the whole collection about 3% have one here.
SMILES,ATG4B inhibitor,pPAFAH FP inh,PAFAH1B2 inh,PAFAH1B3 inh,PAFAH2 FP inh,DAGLB inhibitor,pPAFAH FP conf
CC1=NN(c2ccccc2)C(=O)/C1=C\c1c(C)[nH]n(-c2ccccc2)c1=O,5.2,1.2,-1.7,4.4,-4.2,0.6,·
Cc1ccc(-c2c(C(=O)O)c3ccccc3[nH]c2=O)cc1,-6.5,7.3,-1.6,4.5,7.8,1.7,·
COc1ccc(CCNC(=O)C(C)n2nc(C)n3c(cc4occc43)c2=O)cc1OC (stereo not drawn),-8.0,2.7,3.0,4.4,0.3,0.5,·
CNS(=O)(=O)c1ccc2c(c1)C(=O)c1cc(S(=O)(=O)NC)ccc1CC2,-8.5,-2.4,-0.5,-2.4,3.9,-3.7,·
Cc1csc(NC(=O)C2COc3ccccc3O2)n1 (stereo not drawn),7.2,1.9,5.2,7.2,-0.4,-1.1,·
CCOC(=O)NC(=O)COC(=O)c1ccc(O)cc1,13.2,4.8,5.7,9.8,29.0,-3.4,·
Clc1cccc(N/N=C(\Cc2nc3ccccc3[nH]2)c2ccccc2)c1,22.6,5.1,-9.9,-3.8,-19.2,-4.5,·
Cc1nc(S/C(=C/c2ccc(-c3cc(Cl)ccc3C)o2)C(=O)O)n[nH]1,-0.8,46.8*,12.9,25.3,27.5,14.3,56.4*
N#C/C=C1/NC(=O)c2ccccc2S1,-4.7,56.6*,-1.9,3.8,-2.2,5.8,5.3
Cc1cc(C)nc(N/N=C/C2=C(N3CCOCC3)C(=C/c3ccccc3)/CC2)n1,-13.9,64.6*,1.8,3.9,2.9,5.8,82.3*
Cc1ccc(-c2nn(-c3ccccc3)cc2C2CC(c3cccs3)=NN2C(=O)CCCC(=O)O)cc1 (stereo not drawn),2.3,39.8*,8.3,5.3,1.0,3.5,4.7
Cn1cccc1/C=N/N1CCN(Cc2cccc3ccccc23)CC1,-3.0,46.0*,-0.7,-1.8,12.6,-10.1,2.6
CNS(=O)(=O)c1cccc(C(=O)OCC(=O)c2ccc3[nH]c(=O)[nH]c3c2)c1,-10.8,6.6,-0.3,4.8,-7.6,-0.2,·
CC(C)OC(=O)c1cc2c(=O)[nH]c(C(Cl)(Cl)Cl)nc2o1,2.6,-0.6,0.2,8.6,6.0,6.0,·
O=C1c2ccc(-c3ccc(F)cc3OCc3ccccc3)cc2S(=O)(=O)c2cccc(C(=O)N3CCCC3)c21,-3.2,46.1*,12.4,4.7,8.5,2.0,45.1*
O=[N+]([O-])c1cc([N+](=O)[O-])c2c(=Nc3ccccc3)n(-c3ccccc3)n(O)c2c1,-7.9,22.3,17.0,24.4,20.4,17.9,·
CCNc1ccc(C(=O)OCC(=O)NCc2ccc(C)cc2)cc1[N+](=O)[O-],14.8,-2.3,0.7,1.4,0.7,-1.2,·
O=C(/C=C/c1ccco1)NC(=S)Nc1ccc(C(=O)O)cc1,0.1,38.9*,1.8,13.0,-0.4,3.0,6.9
CC1=C(C(=O)N2CCOCC2)CC(CC(=O)NCc2ccco2)C(=O)N1CCC1=CCCCC1 (stereo not drawn),·,·,·,·,·,-1.9,·
CCOC(=O)Nc1ccc2c(CNC(C)c3ccccc3OC)cc(=O)oc2c1 (stereo not drawn),-2.9,9.3,1.7,4.8,-4.4,0.0,·
Cc1cc(/C=C2\SC(=S)NC2=O)c(C)n1C,12.6,38.8*,7.2,16.9,23.4,9.6,7.3
O=C(COC(=O)c1cc2c(s1)CCC2)Nc1ccc(F)cc1,10.8,43.6*,-0.9,10.3,86.8*,-3.6,38.0*
O=C(Nc1nc2ccsc2c(=O)s1)C1CCC1,10.8,35.6*,·,·,·,·,1.4
N#Cc1c(-c2ccccc2Cl)cc(-c2ccccc2)nc1Br,6.0,35.2*,0.8,-4.8,3.4,-10.1,16.3
CCCCCN(C(=O)CCC(=O)OCC(=O)N1C(C)CCCC1C)c1c(N)n(CCCC)c(=O)[nH]c1=O (stereo not drawn),-8.1,0.8,9.1,0.9,-6.4,0.2,·
CC(C)C(C)NC(=O)COC(=O)C1CCN(S(=O)(=O)c2ccc3c(c2)OCCO3)CC1 (stereo not drawn),-5.6,38.0*,4.2,0.2,9.0,0.3,10.5
